A short description of experiment [1]: NCI Yeast Anticancer Drug Screen. Data for the rad50 strain (AID 155).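 Note: 0% = growth of vehicle-only cultures of the same strain.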 Conditions: S. cerevisiae rad50 strain growth inhibition, hits give high values. In a few lines:
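A DNA repair-deficient yeast mutant serves as the test organism; compound-induced growth inhibition is calculated against vehicle-treated cells.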

Experiment [2] is described as follows: NCI Yeast Anticancer Drug Screen. Data for the mec2-1 strain (AID 157). Conditions: S. cerevisiae mec2-1 strain, hits give high values. Summed up: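 mec2-1 yeast strain, carrying an alteration in DNA damage repair or cell cycle control, was exposed to compounds; growth inhibition was measured relative to vehicle-treated controls.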
A short description of experiment [3]: NCI Yeast Anticancer Drug Screen. Data for the sgs1 mgt1 strain (AID 161).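 Note: 0% = growth of cultures given vehicle only.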 The following applies: S. cerevisiae sgs1 mgt1 strain, hits give high values. Summed up: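 This yeast growth screen uses a strain with defined DNA-repair lesions; compound-treated growth is compared with vehicle-treated growth.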
The nature of experiment [4]: NCI Yeast Anticancer Drug Screen. Data for the cln2 rad14 strain (AID 165).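 Note: 0% = growth equal to vehicle treated cultures.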 The following applies: S. cerevisiae cln2 rad14 strain, hits give high values. Summed up: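 Yeast carrying cln2 and rad14 alterations (cell cycle control and DNA damage repair) were exposed to compounds. Growth inhibition was measured against vehicle-treated controls.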
Experiment [5] can be described thus: NCI Yeast Anticancer Drug Screen. Data for the bub3 strain (AID 167). Conditions: S. cerevisiae bub3 mutant strain, hits give high values. Summed up: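 Inhibition values come from growth of compound-treated mutant yeast normalised to vehicle-treated controls.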
Experiment [6] is described as follows: NCI Yeast Anticancer Drug Screen. Data for the mlh1 rad18 strain (AID 175). The following applies: S. cerevisiae mlh1 rad18 strain growth inhibition, hits give high values. In a few lines: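 Growth inhibition of the yeast strain was measured after compound exposure and expressed relative to vehicle-treated controls. The strain carries defined defects in DNA damage repair.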

Setting [7] is: at 5.0 µM (retest, dose inferred, filed as 0.5).
[8] abbreviates: at 50.0 µM (retest, dose inferred, filed as 5.0).

This passage reports growth inhibition results from PubChem BioAssay (NCI).

Compounds without any hit were thinned out: in the full panel of roughly 79,000, 15% have a hit. A number with no mark means an inactive call. Calls of active or inactive are those of the source. Cut-off read from the data, not from the text of the source: active = growth inhibition above about 70%; inactive = the rest.

For the compound `CCOC(=O)C(=Cc1ccc(OC)cc1)C(=O)OCC`, the growth inhibition in experiment [1] (setting [7]) is 0%; in experiment [1] (setting [8]), 62%; in experiment [1] (at 50.0 µM), 39.6%; in experiment [2] (setting [7]) it was -1%; in experiment [2] (setting [8]), 70% (active); in experiment [2] (at 50.0 µM), 52.4%. For the same compound, the growth inhibition in experiment [3] (setting [7]) was -3%; in experiment [3] (setting [8]), 65%; in experiment [3] (at 50.0 µM), 55.6%; in experiment [4] (setting [7]), 1%; in experiment [4] (setting [8]), 57%; in experiment [4] (at 50.0 µM), 5.95%. Further, the growth inhibition in experiment [5] (setting [7]) is 18%; in experiment [5] (setting [8]) it was 86% (active); in experiment [5] (at 50.0 µM), 68.8%; in experiment [6] (setting [7]) it was -1%; in experiment [6] (setting [8]), 77% (active); in experiment [6] (at 50.0 µM), 66.5%.

Consider `OC1(c2ccccc2)c2ccccc2Sc2ccccc21`, for which the growth inhibition in experiment [1] (setting [7]) was 1%; in experiment [1] (setting [8]) it was 99% (active); in experiment [1] (at 50.0 µM) it was 99% (active); in experiment [2] (setting [7]), 6%; in experiment [2] (setting [8]) it was 99% (active); in experiment [2] (at 50.0 µM), 99.2% (active). In addition, the growth inhibition was 3% in experiment [3] (setting [7]); 97% (active) in experiment [3] (setting [8]); 99.2% (active) in experiment [3] (at 50.0 µM); 8% in experiment [4] (setting [7]); 99% (active) in experiment [4] (setting [8]); 99% (active) in experiment [4] (at 50.0 µM). The growth inhibition in experiment [5] (setting [7]) is -16%; in experiment [5] (setting [8]), 98% (active); in experiment [5] (at 50.0 µM) it was 99.3% (active); in experiment [6] (setting [7]), 7%; in experiment [6] (setting [8]) it was 97% (active); in experiment [6] (at 50.0 µM), 99.1% (active).

For the compound `C[n+]1cc2c3ccccc3ccc2c2ccccc21`, the growth inhibition in experiment [1] (setting [7]) is 37%; in experiment [1] (setting [8]), 79% (active); in experiment [1] (at 50.0 µM) it was 59.3%; in experiment [2] (setting [7]), 37%; in experiment [2] (setting [8]), 69%; in experiment [2] (at 50.0 µM), 53.2%. In addition, the growth inhibition in experiment [3] (setting [7]) is 32%; in experiment [3] (setting [8]), 66%; in experiment [3] (at 50.0 µM), 75.2% (active); in experiment [4] (setting [7]), 26%; in experiment [4] (setting [8]), 45%; in experiment [4] (at 50.0 µM) it was 56%. Further, the growth inhibition in experiment [6] (setting [7]) was 39%; in experiment [6] (setting [8]) it was 83% (active); in experiment [6] (at 50.0 µM), 40.3%.

On to `CCCCCCCCCCCCCC(=O)CC(=O)c1c(O)cccc1O`, for which the growth inhibition in experiment [1] (setting [7]) is 2%; in experiment [1] (setting [8]), -7%; in experiment [1] (at 50.0 µM), -9.1%; in experiment [2] (setting [7]), -3%; in experiment [2] (setting [8]), -1%; in experiment [2] (at 50.0 µM), -5.8%. Further, the growth inhibition is 7% in experiment [3] (setting [7]); -13% in experiment [3] (setting [8]); -3.9% in experiment [3] (at 50.0 µM); 10% in experiment [4] (setting [7]); 12% in experiment [4] (setting [8]); -64.6% in experiment [4] (at 50.0 µM). The growth inhibition in experiment [5] (setting [7]) was -11%; in experiment [5] (setting [8]), -5%; in experiment [5] (at 50.0 µM), 7%; in experiment [6] (setting [7]), 35%; in experiment [6] (setting [8]), 17%; in experiment [6] (at 50.0 µM), 17.1%.

In the case of `NC(=O)N/N=C/C(O)C(O)C(O)C(O)CO` (stereo unspecified), the growth inhibition in experiment [1] (setting [7]) was 0%; in experiment [1] (setting [8]), 44%; in experiment [1] (at 50.0 µM), 77.1% (active); in experiment [2] (setting [7]), -4%; in experiment [2] (setting [8]), 1%; in experiment [2] (at 50.0 µM), 59.9%. In addition, the growth inhibition is -1% in experiment [3] (setting [7]); 16% in experiment [3] (setting [8]); 35.5% in experiment [3] (at 50.0 µM); 0% in experiment [4] (setting [7]); 26% in experiment [4] (setting [8]); 6.55% in experiment [4] (at 50.0 µM). The growth inhibition was -5% in experiment [5] (setting [7]); 7% in experiment [5] (setting [8]); 36.1% in experiment [5] (at 50.0 µM); -4% in experiment [6] (setting [7]); 20% in experiment [6] (setting [8]); 19.7% in experiment [6] (at 50.0 µM).

For the compound `CC(OC(=O)Nc1cccc(Cl)c1)c1ccccc1` (stereo unspecified), the growth inhibition is 18% in experiment [1] (setting [7]); 99% (active) in experiment [1] (setting [8]); 99.2% (active) in experiment [1] (at 50.0 µM); 8% in experiment [2] (setting [7]); 99% (active) in experiment [2] (setting [8]); 99.5% (active) in experiment [2] (at 50.0 µM). Further, the growth inhibition was 12% in experiment [3] (setting [7]); 99% (active) in experiment [3] (setting [8]); 99.5% (active) in experiment [3] (at 50.0 µM); 7% in experiment [4] (setting [7]); 99% (active) in experiment [4] (setting [8]); 99% (active) in experiment [4] (at 50.0 µM). Also, the growth inhibition in experiment [5] (setting [7]) was 11%; in experiment [5] (setting [8]) it was 99% (active); in experiment [5] (at 50.0 µM), 99.7% (active); in experiment [6] (setting [7]) it was 11%; in experiment [6] (setting [8]), 99% (active); in experiment [6] (at 50.0 µM), 99.2% (active).

In the case of `CC(CC(C)[C@H]1CCC2[C@H]3C(CC(=O)[C@@]21C)[C@@]1(C)CCC(O)C[C@H]1C[C@@H]3O)C(=O)O` (stereo partly specified), the growth inhibition is -1% in experiment [1] (setting [7]); 99% (active) in experiment [1] (setting [8]); 98.3% (active) in experiment [1] (at 50.0 µM); 1% in experiment [2] (setting [7]); 99% (active) in experiment [2] (setting [8]); 98.5% (active) in experiment [2] (at 50.0 µM). For the same compound, the growth inhibition in experiment [3] (setting [7]) was -1%; in experiment [3] (setting [8]) it was 98% (active); in experiment [3] (at 50.0 µM), 98.8% (active); in experiment [4] (setting [7]), -4%; in experiment [4] (setting [8]), 99% (active); in experiment [4] (at 50.0 µM), 96.8% (active). In addition, the growth inhibition in experiment [6] (setting [7]) is 10%; in experiment [6] (setting [8]) it was 99% (active); in experiment [6] (at 50.0 µM) it was 98.2% (active).

On to `Cc1cc2c(c3c1C(=O)CC3)C(C)(C)CC2(C)C`, for which the growth inhibition is 1% in experiment [1] (setting [7]); 77% (active) in experiment [1] (setting [8]); 2.9% in experiment [1] (at 50.0 µM); -1% in experiment [2] (setting [7]); 76% (active) in experiment [2] (setting [8]); 9.15% in experiment [2] (at 50.0 µM). Further, the growth inhibition in experiment [3] (setting [7]) is 1%; in experiment [3] (setting [8]) it was 70% (active); in experiment [3] (at 50.0 µM), 1.65%; in experiment [4] (setting [7]), -2%; in experiment [4] (setting [8]), 78% (active); in experiment [4] (at 50.0 µM) it was -4.5%. Besides, the growth inhibition is 25% in experiment [5] (setting [7]); 92% (active) in experiment [5] (setting [8]); 70.2% (active) in experiment [5] (at 50.0 µM); -3% in experiment [6] (setting [7]); 64% in experiment [6] (setting [8]); 6.05% in experiment [6] (at 50.0 µM).

Consider `CN(C)Cc1ccc(C(C)(C)C)cc1-c1cc(C(C)(C)C)ccc1CN(C)C`, for which the growth inhibition in experiment [1] (setting [7]) is 7%; in experiment [1] (setting [8]) it was 3%; in experiment [1] (at 50.0 µM), 1.6%; in experiment [2] (setting [7]) it was 7%; in experiment [2] (setting [8]) it was -4%; in experiment [2] (at 50.0 µM), 1.8%. For the same compound, the growth inhibition in experiment [3] (setting [7]) was -10%; in experiment [3] (setting [8]) it was 2%; in experiment [3] (at 50.0 µM) it was -32.4%; in experiment [4] (setting [7]), 26%; in experiment [4] (setting [8]) it was -17%; in experiment [4] (at 50.0 µM), -40.5%. The growth inhibition in experiment [5] (setting [7]) was -27%; in experiment [5] (setting [8]) it was -16%; in experiment [5] (at 50.0 µM), -30.8%; in experiment [6] (setting [7]), -6%; in experiment [6] (setting [8]) it was -9%; in experiment [6] (at 50.0 µM) it was 11.9%.

`O=C(O)C(S(=O)(=O)O)S(=O)(=O)O`: the growth inhibition in experiment [1] (setting [7]) is 99% (active); in experiment [1] (setting [8]), 99% (active); in experiment [1] (at 50.0 µM) it was 99.2% (active); in experiment [2] (setting [7]) it was 54%; in experiment [2] (setting [8]) it was 99% (active); in experiment [2] (at 50.0 µM), 99.4% (active). The growth inhibition in experiment [3] (setting [7]) was 100% (active); in experiment [3] (setting [8]), 99% (active); in experiment [3] (at 50.0 µM), 99.1% (active); in experiment [4] (setting [7]) it was 100% (active); in experiment [4] (setting [8]), 99% (active); in experiment [4] (at 50.0 µM) it was 99.3% (active). The growth inhibition is 99% (active) in experiment [6] (setting [7]), 99% (active) in experiment [6] (setting [8]) and 99.3% (active) in experiment [6] (at 50.0 µM).
